This note sets out measurements from the supplement of paper PMC6522484.

The test system of assay [1] is DLD1. Put plainly: cell viability (CellTiter-Glo) relative to plate median (fraction of plate median); higher = more viable cells. Particulars: 5 µM; treatment time 24 h; reporter: 7TFP. The procedure, abridged:
(§1)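 Colorectal cancer lines with stably integrated lentiviral TCF/Wnt firefly luciferase reporters received library compounds at a final 5 µM, 24 h after seeding into 384-well plates, for a 24 h exposure. Reported figures are plate-median-normalised firefly luciferase or CellTiterGlo luminescence per well. They average two independent replicates.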
On the technique in general: In ATP-based viability assays light output follows the ATP content of the culture.

For assay [2], the system named is HCT116. The description is as above. Particulars: 5 µM; treatment time 24 h; reporter: TCF4/Wnt. The procedure, abridged: as §1
For assay [3], the system named is SW480. Described as above. Particulars: 5 µM; treatment time 24 h; reporter: 7TFP. In a few lines:
as §1

The subject of assay [4] is DLD1. Put plainly: TCF/Wnt firefly luciferase reporter signal relative to plate median (fraction of plate median); higher = higher Wnt reporter signal. Particulars: 5 µM; treatment time 24 h; reporter: 7TFP. The procedure, abridged:
as §1
For orientation: A reporter such as luciferase makes a cellular process visible.

In assay [5] the test system is SW480. The assay is described as above. Particulars: 5 µM; treatment time 24 h; reporter: 7TFP. The procedure, abridged: as §1

± gives the standard deviation of the averaged measurements.

As for `O=C1c2ccccc2C(=O)C1c1ccccc1`, the cell viability came to 1.02 in assay [1], 1.02 ± 0.048 in assay [2] and 1.02 in assay [3]. The figures for the “TCF/Wnt firefly luciferase reporter signal” value in assay [4] and in assay [5] were 1.12 ± 0.014 and 1.15 ± 0.071, respectively.

On to `C=C1CC[C@H](O)C/C1=C/C=C1\CCC[C@]2(C)[C@@H]([C@H](C)CCCC(C)C)CC[C@@H]12`, for which the cell viability in assay [1] came to 1.025 ± 0.0071; in assay [2], 0.969 ± 0.044; in assay [3] it was 0.97 ± 0.057. For the same molecule, the “TCF/Wnt firefly luciferase reporter signal” value was 0.84 ± 0.04 in assay [4] and 0.882 ± 0.054 in assay [5].

On to `O=C(O)[C@]1(O)C[C@@H](O)[C@@H](O)[C@H](O)C1`, for which the cell viability came out at 0.982 ± 0.04 in assay [1], 1.05 ± 0.16 in assay [2] and 0.934 ± 0.033 in assay [3]. Besides, the entries for the “TCF/Wnt firefly luciferase reporter signal” value in assay [4] and in assay [5] were 1.08 ± 0.16 and 0.923 ± 0.17, respectively.

On to `CCOC(=O)NNc1nncc2ccccc12`, for which the cell viability is 0.981 ± 0.07 in assay [1], 1.01 ± 0.014 in assay [2] and 0.981 ± 0.056 in assay [3]. Also, the “TCF/Wnt firefly luciferase reporter signal” value in assay [4] came out at 0.85 ± 0.045; in assay [5], 0.784 ± 0.069.

Take `CCN(CC)CCNc1ccc(CO)c2sc3ccccc3c(=O)c12`: the values for the cell viability in assay [1], in assay [2] and in assay [3] were 1.1 ± 0.028, 1.02 ± 0.014 and 0.995 ± 0.0057, respectively. For the same molecule, the figures for the “TCF/Wnt firefly luciferase reporter signal” value in assay [4] and in assay [5] were 1.16 ± 0.18 and 0.988 ± 0.1, respectively.

For the molecule `COc1cc2c(cc1-c1coc3c4c(c(OC)cc3c1=O)OC(C)(C)C=C4)OCO2`, the cell viability turned out to be 0.998 ± 0.017 in assay [1], 1.06 ± 0.014 in assay [2] and 0.986 ± 0.018 in assay [3]. The “TCF/Wnt firefly luciferase reporter signal” value in assay [4] worked out at 0.892 ± 0.014; in assay [5] it was 0.938 ± 0.0099.

Consider `CC1=C(C(=O)O)N2C(=O)[C@@H](NC(=O)[C@H](N)C3=CCC=CC3)[C@H]2SC1`, for which the figures for the cell viability in assay [1], in assay [2] and in assay [3] were 0.978 ± 0.073, 0.958 ± 0.018 and 0.948 ± 0.021, respectively. The “TCF/Wnt firefly luciferase reporter signal” value in assay [4] came to 1.01 ± 0.09; in assay [5] it was 1.02 ± 0.021.

Turning to `C=CC(N)CCC(=O)O` (stereo not given), the cell viability in assay [1] came out at 1.06 ± 0.021; in assay [2], 0.934 ± 0.086; in assay [3], 1.06. Moreover, the “TCF/Wnt firefly luciferase reporter signal” value stood at 0.952 ± 0.21 in assay [4] and 1.06 ± 0.092 in assay [5].

Consider `C=C1CCC2C(CC2(C)C)C(=C)CC/C1=N/O` (stereo not given), for which the cell viability in assay [1] is 1.03 ± 0.035; in assay [2], 1.02 ± 0.11; in assay [3], 1 ± 0.023. For the same molecule, the results for the “TCF/Wnt firefly luciferase reporter signal” value in assay [4] and in assay [5] were 1.095 ± 0.0071 and 0.907 ± 0.037, respectively.

Take `CCCCC1C(=O)N(c2ccccc2)N(c2ccccc2)C1=O`: the figures for the cell viability in assay [1], in assay [2] and in assay [3] were 1.02 ± 0.063, 0.987 ± 0.12 and 1.035 ± 0.0071, respectively. Moreover, the “TCF/Wnt firefly luciferase reporter signal” value in assay [4] is 1.14 ± 0.085; in assay [5], 1.01 ± 0.024.

Turning to `CC1(C)CC2C1CC[C@]1(CBr)CCC3C(CC(=O)O)C(=O)O[C@@]32C1` (stereo not given in full) [BROMO-3-HYDROXY-4-(SUCCIN-2-YL)-CARYOLANE gamma-LACTONE], the cell viability was determined as 0.95 ± 0.085 in assay [1], 1.03 ± 0.079 in assay [2] and 0.987 ± 0.033 in assay [3]. Besides, the “TCF/Wnt firefly luciferase reporter signal” value in assay [4] turned out to be 1.08 ± 0.035; in assay [5] it was 1.095 ± 0.0071.

For `CCCCCC/C=C\CCCCCCCc1cccc(O)c1C(=O)O`, the cell viability amounted to 1.05 ± 0.14 in assay [1], 1.08 ± 0.028 in assay [2] and 1.05 ± 0.042 in assay [3]. Besides, the “TCF/Wnt firefly luciferase reporter signal” value in assay [4] was 0.985 ± 0.14; in assay [5], 0.996 ± 0.021.

Take `C[n+]1c2cc(N)ccc2cc2ccc(N)cc21`: the cell viability was determined as 1.05 ± 0.014 in assay [1], 0.951 ± 0.084 in assay [2] and 1.08 ± 0.042 in assay [3]. Further, the “TCF/Wnt firefly luciferase reporter signal” value in assay [4] came to 1.4 ± 0.27; in assay [5], 1.01 ± 0.08.

`CCC(=O)OCC(=O)[C@@]1(OC(=O)CC)[C@@H](C)C[C@H]2[C@@H]3CCC4=CC(=O)C=C[C@]4(C)[C@@]3(F)[C@@H](O)C[C@@]21C`: the cell viability in assay [1] amounted to 1.015 ± 0.0071; in assay [2], 1.03 ± 0.073; in assay [3] it was 0.963 ± 0.018. In addition, the entries for the “TCF/Wnt firefly luciferase reporter signal” value in assay [4] and in assay [5] were 0.876 ± 0.12 and 0.941 ± 0.014, respectively.

On to `C[C@@H]([C@H]1OC(C)(C)[C@@H](O)[C@H]1O)[C@@H]1CC[C@]2(C)C3=CC[C@H]4C(C)(C)C(=O)CC[C@]4(C)[C@H]3CC[C@@]12C`, for which the cell viability in assay [1] was 1.1 ± 0.19; in assay [2], 0.998 ± 0.1; in assay [3], 1.07 ± 0.042. The “TCF/Wnt firefly luciferase reporter signal” value was 1.01 ± 0.084 in assay [4] and 0.884 ± 0.065 in assay [5].

With `CC(C)[N+]1(C)[C@@H]2CC[C@H]1C[C@@H](OC(=O)C(CO)c1ccccc1)C2` (stereo not given in full), the cell viability amounted to 1.02 ± 0.13 in assay [1], 0.989 ± 0.16 in assay [2] and 0.953 ± 0.065 in assay [3]. The “TCF/Wnt firefly luciferase reporter signal” value was determined as 1 ± 0.013 in assay [4] and 0.935 ± 0.076 in assay [5].

In the case of `COC1(C)CCC2OC2(C)CCC2C1CC2(C)C` (stereo not given), the cell viability is 1.1 ± 0.099 in assay [1], 0.97 ± 0.02 in assay [2] and 1.08 ± 0.042 in assay [3]. For the same molecule, the “TCF/Wnt firefly luciferase reporter signal” value in assay [4] was 0.934 ± 0.063; in assay [5] it was 1.02 ± 0.044.

Regarding `CC(=O)C[C@@H]1C[C@H](O)c2c(O)cccc2C1=O` [Bhimanone], the cell viability came out at 1.06 ± 0.035 in assay [1], 1.03 ± 0.035 in assay [2] and 1.05 ± 0.14 in assay [3]. The “TCF/Wnt firefly luciferase reporter signal” value is 1.11 ± 0.035 in assay [4] and 1.12 ± 0.057 in assay [5].

As to `COc1ccc2ccc(=O)oc2c1`, the cell viability was found to be 1.02 ± 0.021 in assay [1], 0.992 ± 0.025 in assay [2] and 0.97 ± 0.0071 in assay [3]. Moreover, the “TCF/Wnt firefly luciferase reporter signal” value was 0.973 ± 0.053 in assay [4] and 0.915 ± 0.12 in assay [5].

Consider `O=C1OCC(Cc2ccccc2)C1c1ccccc1` (stereo not given) [3-Benzyl-2-phenyl-butyrolactone], for which the figures for the cell viability in assay [1], in assay [2] and in assay [3] were 1.07 ± 0.085, 1.01 ± 0.014 and 0.978 ± 0.045, respectively. Further, the “TCF/Wnt firefly luciferase reporter signal” value in assay [4] came to 0.917 ± 0.12; in assay [5], 1.1 ± 0.078.

As to `C[C@H]1O[C@@H](O[C@H]2[C@@H](O)C[C@H](O[C@H]3[C@@H](O)C[C@H](O[C@H]4CC[C@@]5(C)[C@H](CC[C@@H]6[C@@H]5CC[C@]5(C)[C@@H](C7=CC(=O)OC7)CC[C@]65O)C4)O[C@@H]3C)O[C@@H]2C)C[C@H](O)[C@@H]1O`, the figures for the cell viability in assay [1], in assay [2] and in assay [3] were 0.706 ± 0.19, 0.33 ± 0.2 and 0.774 ± 0.052, respectively. Besides, the “TCF/Wnt firefly luciferase reporter signal” value in assay [4] stood at 0.157 ± 0.14; in assay [5], 0.32 ± 0.11.

As to `O=c1cc(CO)occ1O`, the cell viability in assay [1] amounted to 1.02 ± 0.057; in assay [2], 1.13 ± 0.099; in assay [3] it was 0.932 ± 0.011. Besides, the “TCF/Wnt firefly luciferase reporter signal” value in assay [4] amounted to 0.952 ± 0.069; in assay [5], 1.04 ± 0.083.

Turning to `O=C1C=CC(=C(c2ccc(O)cc2)c2ccc(O)cc2)C=C1`, the cell viability came out at 0.99 ± 0.057 in assay [1], 0.944 ± 0.018 in assay [2] and 1.01 ± 0.035 in assay [3]. The “TCF/Wnt firefly luciferase reporter signal” value was 0.851 ± 0.038 in assay [4] and 0.93 ± 0.099 in assay [5].

For `CC(C)(C)CC(C)(C)c1ccc(OCCOCC[N+](C)(C)Cc2ccccc2)cc1`, the cell viability is 1.07 ± 0.028 in assay [1], 0.99 ± 0.071 in assay [2] and 1.05 ± 0.021 in assay [3]. In addition, the “TCF/Wnt firefly luciferase reporter signal” value in assay [4] amounted to 0.983 ± 0.081; in assay [5], 0.897 ± 0.017.

For the molecule `CCN(CC)CCOc1ccc(C(=C(Cl)c2ccccc2)c2ccccc2)cc1`, the cell viability in assay [1] turned out to be 0.983 ± 0.019; in assay [2], 0.971 ± 0.041; in assay [3], 0.939 ± 0.073. The “TCF/Wnt firefly luciferase reporter signal” value in assay [4] came to 0.914 ± 0.028; in assay [5] it was 1.01 ± 0.27.

Consider `c1ccc(CC2=NCCN2)cc1`, for which the cell viability in assay [1] was 0.994 ± 0.066; in assay [2] it was 1.04 ± 0.075; in assay [3], 0.9775 ± 0.00071. Moreover, the results for the “TCF/Wnt firefly luciferase reporter signal” value in assay [4] and in assay [5] were 0.952 ± 0.082 and 1.01 ± 0.12, respectively.

Turning to `COc1c2ccoc2cc2oc(=O)ccc12`, the cell viability came to 1.02 ± 0.046 in assay [1], 0.946 ± 0.018 in assay [2] and 0.978 ± 0.015 in assay [3]. Further, the “TCF/Wnt firefly luciferase reporter signal” value in assay [4] turned out to be 0.984 ± 0.093; in assay [5], 1.01 ± 0.028.

In the case of `N=C1C=CC(=C(c2ccc(N)cc2)c2ccc(N)cc2)C=C1`, the cell viability in assay [1] stood at 0.908 ± 0.046; in assay [2] it was 0.873 ± 0.0028; in assay [3] it was 0.829 ± 0.053. The figures for the “TCF/Wnt firefly luciferase reporter signal” value in assay [4] and in assay [5] were 0.923 ± 0.057 and 0.819 ± 0.14, respectively.

Consider `O.O.O.O.O=C([O-])CC(O)(CC(=O)[O-])C(=O)[O-].[Li+].[Li+].[Li+]`, for which the cell viability in assay [1] is 0.955 ± 0.11; in assay [2] it was 0.852 ± 0.086; in assay [3], 0.966 ± 0.0028. Moreover, the results for the “TCF/Wnt firefly luciferase reporter signal” value in assay [4] and in assay [5] were 0.844 ± 0.012 and 0.725 ± 0.14, respectively.

Turning to `C[C@@H]1CC[C@@]23CCC4(C)[C@@](C=CC5[C@@]6(C)CC[C@H](O)C(C)(C)C6CC[C@]54C)(OC2=O)C3[C@H]1C` (stereo not given in full), the cell viability in assay [1] came to 1.025 ± 0.0071; in assay [2], 1.04 ± 0.028; in assay [3] it was 0.993 ± 0.0042. Also, the “TCF/Wnt firefly luciferase reporter signal” value amounted to 1.06 ± 0.18 in assay [4] and 0.994 ± 0.023 in assay [5].
